# In ChEMBL document CHEMBL3988442, “University of Dundee, Small-Polar-MMV Screening Library” (2021):
# The campaign covered roughly 48,000 compounds. About 13,000 (27%) showed an effect of 50% or more. Some of the results follow.
# Test system: Wolbachia pipientis
# Assay: Anti-Wolbachia Cell-Based Screen
# Assay type: functional
# Parameters: scale not given: in the data most compounds retested in dose-response had high values
# Conditions: 5 µM
row,Compound,Percent Effect [%]
1,Cc1nc(CN2CCOC(CNc3cccnn3)C2)cs1 (stereo not given),-1.722
2,Cn1ncc(Cl)c1C(=O)NCCN1CCC(O)(c2ccc(F)cc2)CC1,129.2
3,CC(C)Oc1ncnc2c1CCN(Cc1cccs1)CC2,10.07
4,CO[C@H]1CN(c2ccccc2)S(=O)(=O)[C@@]12CCN(Cc1ccccc1)C2,88.28
5,CCN(Cc1ccoc1)C(=O)c1ccc(C)c(S(N)(=O)=O)c1,0.3555
6,CN1CCN(CCCNCc2cc(O)c3cc(F)ccc3n2)CC1,-16.72
7,COc1cc(CNCc2ccco2)ccc1OCCO.Cl,-24.56
8,Cc1ccc2oc(C(=O)N3CCc4nnc(N(C)C)cc4C3)cc2n1,-8.128
9,Cc1ccc(-c2nnc([C@H]3CCN(C4CCC4)C3)o2)cc1,10.26
10,Cc1cc(C2CCCN2C(=O)CN2C(=O)OC(C)(C)C2=O)on1 (stereo not given),91.01
11,CN(CCc1ccc2c(c1)CCO2)C1CCS(=O)(=O)CC1,-8.2
12,CN(Cc1ccc(Cl)s1)C(=O)NCCC(=O)N1CCCCCC1,-2.265
13,OCC(O)CSCc1cc(Cl)ccc1Cl (stereo not given),-6.234
14,CN(Cc1nc(C(C)(C)C)no1)C1CCS(=O)(=O)C1 (stereo not given),-19.08
15,Cc1nn(CCO)c(C)c1CNC1CCc2c(Cl)cccc21 (stereo not given),9.566
16,O=C(N[C@@H]1CN(Cc2ccc3cc[nH]c3c2)C[C@H]1O)c1cnccn1,102.1
17,Cc1nnc(CN2CCOC(c3ccc(Cl)c(Cl)c3)C2)o1 (stereo not given),7.568
18,O=C(C1CCOC1)N1CC2(CCN(c3ccccc3)C2)C1 (stereo not given),126.5
19,CCC(=O)N1CCC2(CC1)CC(CC(=O)N(C)C)c1ccc(F)cc12 (stereo not given),103
20,CCc1cc(N(C)Cc2ncc[nH]2)nc(N2CCOCC2)n1,-9.08
21,Cc1ccc(-c2nc(CN3CCOC(Cn4cccn4)C3)co2)cc1 (stereo not given),108.6
22,Cl.Cl.O[C@@H]1C[C@@](CNCc2ccc(F)cc2)(COc2cccnc2)C[C@@H]1O,-10.51

row,Compound,Percent Effect [%]
1,Cc1cc(C)cc(CN2C[C@@H]3OCCN(CC(=O)N(C)C)[C@@H]3C2)c1.O=C(O)C(F)(F)F,122.5
2,CC(C)N1c2sc(-c3ccccc3)nc2CC1C(=O)NCCCO (stereo not given),3.342
3,O=C(Cc1ccc2c(c1)OCO2)N1CCN(c2cnccn2)CC1,-5.983
4,Cc1cc(CSCc2cc(C)on2)on1,-0.9382
5,Cc1csc2c(=O)n3c(nc12)CCN(C(=O)c1ccnn1C)CC3,126.7
6,O=C(c1ccno1)N1CCOC[C@H](Oc2ccccc2)C1,-14.73
7,CCCN1CCCN(C(=O)Nc2ccc3c(c2)OCO3)CC1,-18.65
8,Cc1noc(C)c1C(=O)N1Cc2ncn(C)c2C(COCC2CC2)C1.O=C(O)C(F)(F)F (stereo not given),110.4
9,Cc1cnc(CNC(=O)NCc2cccnc2N(C)C)s1,-3.719
10,O=C1NCC(C(=O)Nc2ncc(Cc3ccc(F)cc3)s2)N1 (stereo not given),110.5
11,CC(C)[C@H]1CN(Cc2ccccn2)C[C@@H]1NS(=O)(=O)C1CC1,-5.384
12,CCc1ccc(S(=O)(=O)N2Cc3c(CN(C)C)nn(C)c3C2)cc1.O=C(O)C(F)(F)F,97.57
13,CN1C[C@@H](F)[C@@H](OCc2nc3ccccc3n2C)C1,6.816
14,Cc1noc(Cl)c1CCC(=O)N1CCC(Nc2cccnn2)CC1,97.17
15,CC(C)(C)c1ncc(CNc2ccn(CCc3ccncc3)n2)s1,6.667
16,c1ncc(-c2cn(CCSc3cnn[nH]3)nn2)cn1,-12.65
17,Cn1ccc2c(-c3cc(N)nc(N4CCOCC4)n3)ccnc21,88.78
18,O=C(CNc1cccc(S(=O)(=O)C(F)F)c1)NCc1ccco1,4.728
19,CCn1cc(CN2CCc3nc(-c4ccccn4)nc(O)c3C2)cn1,107.7
20,Cc1ccc(C2CSCCN2C(=O)c2ccc(C(N)=O)cc2)o1 (stereo not given),-7.519
21,CCN(Cc1ccc(OC)c(F)c1)Cc1nc2c(cnn2C)c(=O)[nH]1,142.5
22,CCOc1ccc(NC(=O)N(CCC#N)Cc2ccccn2)cc1F,-26.47

row,Compound,Percent Effect [%]
1,CC(C)S(=O)(=O)C(C)C(=O)Nc1ccc2oc(C3CC3)nc2c1 (stereo not given),-8.387
2,CCN(CC(=O)NC(C)C)S(=O)(=O)N1CCCC(C)C1 (stereo not given),-4.686
3,O=C(CCc1ccncc1)N1CCc2c(ncnc2N2CCOCC2)C1,-13.92
4,CCc1cc(C)c(C(=O)N2CCCC2CC(=O)c2cnn(C)c2)o1 (stereo not given),-2.154
5,Cc1ccc(CC(=O)NC2CCN(c3cccc(Cl)c3)C2)cn1 (stereo not given),-6.758
6,Cc1ccc(C(=O)N2CCC3(CCC(=O)N(CC(N)=O)C3)CC2)c(O)c1,-8.417
7,COc1ccc2c(c1)OCC(Cc1ccc(N(C)C)nc1)C2 (stereo not given),-17.41
8,CC(Cc1cnccn1)NC(=O)COc1ccc(F)cc1F (stereo not given),0.5787
9,CCOCc1cncc2c1CCN(C(=O)c1cccc(C#N)c1)C2,8.725
10,Cc1cc(-c2cncnc2)ccc1OCC(N)=O,-32.33
11,CN(C)CC1CSCCCN1C(=O)Nc1ccc(C(C)(C)C)cc1 (stereo not given),-13.3
12,CCOC(=O)N1CCN(C(=O)c2cc(-c3ccccc3F)on2)CC1,1.064
13,CCN(Cc1cc(Cl)ccc1OC)Cc1nccn1C,-15.12
14,CC(C)c1noc(C(C)N2CCN(CCO)CC2)n1 (stereo not given),-1.52
15,COc1cc(N2CCC3(CCCN3Cc3cnn(C)c3)CC2)ncn1.O=C(O)C(F)(F)F,0.3231
16,Cn1nccc1C(=O)N1C[C@@H]2CN(S(C)(=O)=O)CCO[C@@H]2C1,115.5
17,O=C(N[C@@H]1C[C@H]2CC[C@@H]1C2)C1(Oc2ccc(Cl)cc2)CCNCC1,5.083
18,CCC[C@@H]1CN(C(=O)c2cc(-c3cccs3)n(C)n2)C[C@H]1N(C)C,95.7
19,Cc1ccc(CN(c2cc(C)nc3nc(C(F)(F)F)nn23)C2CC2)cc1,24.27
20,OCCc1cn(CC2CCCN(Cc3nccs3)C2)nn1 (stereo not given),-2.093
21,Cc1ccc(C)c(NC(=O)N(C)Cc2cnn(C)c2)c1,5.925
